# Records with an inconclusive call do not appear. A call without a number means that no potency is given here. Calls of active or inactive are those of the source. Unless noted, the call rests on the fitted dose curve; in most records, active means well fitted curve in the direction sought with a large enough effect in the repeat runs; inconclusive means weak or mixed curves; inactive means no such curve, though single readings can be large; an effect the other way counts as inactive or inconclusive.
# Assays:
# [1] = qHTS assay to identify small molecule antagonists of the glucocorticoid receptor (GR) signaling pathway - cell viability counter screen (AID 720693); conditions: GR-bla HeLa viability, CellTiter-Glo luminescence, 18 h, with 5 nM dexamethasone present; series mostly up to 58.5 µM; further: nearly all actives have a fitted effect of over 55% in size; further: potency means the concentration at half of the fitted maximal effect
# [2] = qHTS assay for identifying genotoxic compounds that show differential cytotoxicity against isogenic chicken DT40 cell lines with known DNA damage response pathways - wild type cell line (AID 743012); conditions: DT40 wild type chicken cells viability, CellTiter-Glo, 40 h; series mostly up to 68.4 µM; further: nearly all actives have a fitted effect of over 60% in size; further: potency means the concentration at half of the fitted maximal effect
# In short: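 CellTiter-Glo luminescence readout of viability in wild type DT40 cells after 40 h compound exposure at 37 C/5% CO2; 300 cells/well; reagent incubated 30 min at room temperature before reading.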
# [3] = qHTS assay for identifying genotoxic compounds that show differential cytotoxicity against isogenic chicken DT40 cell lines with known DNA damage response pathways - Rad54/Ku70 mutant cell line (AID 743015); conditions: DT40 Rad54/Ku70 mutant viability, CellTiter-Glo, 40 h; series mostly up to 66.8 µM; further: nearly all actives have a fitted effect of over 60% in size; further: potency means the concentration at half of the fitted maximal effect
# [4] = target: Androgen receptor (Homo sapiens) (UniProt P10275); test: qHTS assay to identify small molecule agonists of the androgen receptor (AR) signaling pathway using the MDA cell line (AID 743040; further: nearly all actives have a fitted effect of over 20% in size; further: potency means the concentration at half of the fitted maximal effect); conditions: MDA-kb2 AR-luc cells, MMTV luciferase, 16 h; series mostly up to 70.3 µM
# In short: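 Testing was done with the MDA-kb2 AR-luc line, a human breast carcinoma stably transfected with MMTV-luciferase containing AR and GR response elements. Cells were exposed 16 h at 37C before ONE-Glo luminescence detection.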
# [5] = qHTS assay to identify small molecule antagonists of the androgen receptor (AR) signaling pathway using the MDA cell line - cell viability counter screen (AID 743041; further: nearly all actives have a fitted effect of over 45% in size; further: potency means the concentration at half of the fitted maximal effect); conditions: MDA-kb2 viability, CellTiter-Fluor, 16 h, cells co-treated with R1881 androgen agonist; series mostly up to 70.3 µM
# In short: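 Compound exposure lasted 16 h at 37C in MDA-kb2 AR-luc cells stimulated with R1881. Protease-based CellTiter-Fluor reagent was applied for the final 30 min and fluorescence measured.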
# [6] = target: Androgen receptor (Homo sapiens) (UniProt P10275); test: qHTS assay to identify small molecule antagonists of the androgen receptor (AR) signaling pathway using the MDA cell line (AID 743042; further: nearly all actives have a fitted effect of over 55% in size); conditions: MDA-kb2 AR-luc, MMTV luciferase, R1881 antagonist, 16 h; series mostly up to 70.3 µM
# In short: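 MDA-kb2 breast carcinoma cells carrying MMTV-luciferase (AR/GR responsive) were co-treated with compounds and the agonist R1881 for 16 h at 37C. Inhibition read as ONE-Glo luminescence; CellTiter-Fluor fluorescence measured in parallel for cytotoxicity.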
# [7] = qHTS assay to identify small molecule antagonists of the androgen receptor (AR) signaling pathway - cell viability counter screen (AID 743033; further: nearly all actives have a fitted effect of over 45% in size); conditions: AR-bla HEK293 viability, CellTiter-Glo luminescence, 16 h; series mostly up to 58.5 µM
# [8] = target: Androgen receptor (Homo sapiens) (UniProt P10275); test: qHTS assay to identify small molecule agonists of the androgen receptor (AR) signaling pathway (AID 743036; active means well fitted activation curve with a large enough effect in the signal ratio in the repeat runs, with a control signal flat, not every such curve was filed as active; the % refers to the signal ratio; further: potency means the concentration at half of the fitted maximal effect); conditions: HEK293 AR-UAS-bla GripTite, beta-lactamase FRET ratio, 16 h; series mostly up to 62.4 µM
# In short: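 Fluorescence from a beta-lactamase FRET substrate served as read-out in AR-UAS-bla GripTite HEK293 cells. Cells were treated with DMSO-dissolved compounds for 16 h at 37C, then with LiveBLAzer B/G substrate for 2 h at room temperature.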
# [9] = qHTS assay for identifying genotoxic compounds that show differential cytotoxicity against isogenic chicken DT40 cell lines with known DNA damage response pathways - Rev3 mutant cell line (AID 743014); conditions: chicken DT40 Rev3-/- viability, CellTiter-Glo, 40 h; series mostly up to 68.4 µM; further: nearly all actives have a fitted effect of over 55% in size; further: potency means the concentration at half of the fitted maximal effect
# [10] = target: Androgen receptor (Homo sapiens) (UniProt P10275); test: qHTS assay to identify small molecule antagonists of the androgen receptor (AR) signaling pathway (AID 743035; active means well fitted inhibition curve with a large enough effect in the signal ratio in the repeat runs, not every such curve was filed as active; the % refers to the signal ratio); conditions: HEK293 AR-UAS-bla, R1881-stimulated, beta-lactamase FRET, 16 h; series mostly up to 58.5 µM
# In short: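 AR-bla HEK293 reporter cells; 4 h settle at 37C/5% CO2; compound + R1881 agonist, 16 h at 37C; LiveBLAzer B/G FRET substrate 2 h RT; fluorescence intensity read. qHTS format.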
# Chain of Androgen receptor (Homo sapiens) (P10275 whole entry, looked up): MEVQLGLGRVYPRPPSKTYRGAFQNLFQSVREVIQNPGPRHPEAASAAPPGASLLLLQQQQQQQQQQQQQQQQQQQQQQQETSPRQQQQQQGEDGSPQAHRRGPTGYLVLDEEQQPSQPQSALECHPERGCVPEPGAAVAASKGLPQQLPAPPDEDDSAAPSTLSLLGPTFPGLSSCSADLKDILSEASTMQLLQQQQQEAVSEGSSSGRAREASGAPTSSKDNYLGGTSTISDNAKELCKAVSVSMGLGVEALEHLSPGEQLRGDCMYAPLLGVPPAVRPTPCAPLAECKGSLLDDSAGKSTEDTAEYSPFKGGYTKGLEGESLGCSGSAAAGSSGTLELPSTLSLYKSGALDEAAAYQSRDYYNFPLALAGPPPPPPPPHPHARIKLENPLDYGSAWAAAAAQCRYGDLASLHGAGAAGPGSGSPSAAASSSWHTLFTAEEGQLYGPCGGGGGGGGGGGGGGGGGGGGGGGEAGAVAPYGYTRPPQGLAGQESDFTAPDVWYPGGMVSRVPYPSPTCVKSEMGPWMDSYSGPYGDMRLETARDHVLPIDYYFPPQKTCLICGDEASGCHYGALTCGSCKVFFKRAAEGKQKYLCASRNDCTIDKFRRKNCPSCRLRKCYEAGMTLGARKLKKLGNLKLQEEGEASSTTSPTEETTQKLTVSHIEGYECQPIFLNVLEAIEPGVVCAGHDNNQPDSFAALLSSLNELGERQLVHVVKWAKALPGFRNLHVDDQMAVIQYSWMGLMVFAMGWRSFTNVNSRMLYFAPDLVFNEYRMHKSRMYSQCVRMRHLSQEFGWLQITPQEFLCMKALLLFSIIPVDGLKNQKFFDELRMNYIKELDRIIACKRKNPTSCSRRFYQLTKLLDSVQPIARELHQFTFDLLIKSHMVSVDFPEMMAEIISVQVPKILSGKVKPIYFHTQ
smiles,measurement,setting,value
CCCCC(F)(F)[C@@]1(O)CC[C@H]2[C@@H](CC(=O)[C@@H]2CCCCCCC(=O)O)O1,Potency,[1],inactive
same,Potency,[2],inactive
same,Potency,[3],inactive
same,Potency,[4],inactive
same,Potency,[5],inactive
same,Potency,[6],inactive
CCCCCCCCCCCCCCCCOCCOCCOCCOCCOCCOCCOCCOCCOCCOCCOCCOCCOCCOCCOCCOCCOCCOCCOCCOCCO,Potency,[1],13.4 µM (active)
same,Potency,[2],2.37 µM (active)
same,Potency,[3],29.8 µM (active)
same,Potency,[5],29.8 µM (active)
CC(=O)N[C@@H](C=O)[C@@H](O)[C@H](O)[C@H](O)CO,Potency,[1],inactive
same,Potency,[2],inactive
same,Potency,[3],inactive
same,Potency,[5],inactive
C[C@]12CC[C@@H]3c4ccc(OC(=O)c5ccccc5)cc4CC[C@H]3[C@@H]1CC[C@@H]2O,Potency,[1],inactive
same,Potency,[2],2.98 µM (active)
same,Potency,[7],inactive
same,Potency,[8],3.38 µM (active)
same,Potency,[4],1.33 µM (active)
same,Potency,[5],inactive
same,Potency,[6],inactive
CCCCC(C)(O)C/C=C/[C@H]1[C@H](O)CC(=O)[C@@H]1CCCCCCC(=O)OC (some centres not stated),Potency,[1],inactive
same,Potency,[9],1.68 µM (active)
same,Potency,[3],1.19 µM (active)
same,Potency,[7],inactive
same,Potency,[5],inactive
Cc1cccc(C)c1N(CCCc1cccnc1)C(=O)C(C)N (configuration not stated),Potency,[1],inactive
same,Potency,[9],inactive
same,Potency,[3],inactive
same,Potency,[7],inactive
same,Potency,[10],inactive
same,Potency,[8],inactive
same,Potency,[4],inactive
same,Potency,[5],inactive
same,Potency,[6],inactive
C#C[C@]1(O)CC[C@H]2[C@@H]3CCC4=CC(=O)CC[C@@H]4[C@H]3C(=C)C[C@@]21CC,Potency,[1],inactive
same,Potency,[2],29.8 µM (active)
same,Potency,[7],inactive
same,Potency,[5],inactive
COc1ccc2c(=O)c(C)c(-c3ccccc3)oc2c1CN(C)C,Potency,[1],inactive
same,Potency,[9],inactive
same,Potency,[3],18.8 µM (active)
same,Potency,[7],inactive
same,Potency,[10],inactive
same,Potency,[8],inactive
same,Potency,[4],inactive
same,Potency,[6],inactive
CN1CCN2c3ncccc3Cc3ccccc3C2C1 (configuration not stated),Potency,[1],inactive
same,Potency,[9],inactive
same,Potency,[5],inactive
CS(=O)(=O)c1ccc(C2=C(c3ccccc3)C(=O)OC2)cc1,Potency,[1],inactive
same,Potency,[9],inactive
same,Potency,[3],inactive
same,Potency,[7],inactive
same,Potency,[5],inactive
O=C(OCCO)c1ccccc1O,Potency,[1],inactive
same,Potency,[9],inactive
same,Potency,[3],inactive
same,Potency,[7],inactive
same,Potency,[5],inactive
COc1ccc(C[C@@H](C)NC[C@H](O)c2ccc(O)c(NC=O)c2)cc1,Potency,[1],inactive
same,Potency,[2],29.8 µM (active)
same,Potency,[7],inactive
same,Potency,[5],inactive
CC#CCC(C)[C@H](O)/C=C/[C@@H]1[C@H]2C/C(=C/CCCC(=O)O)C[C@H]2C[C@H]1O (some centres not stated),Potency,[1],inactive
same,Potency,[9],inactive
same,Potency,[3],inactive
same,Potency,[7],inactive
same,Potency,[5],inactive
CCCCC[C@H](O)/C=C/[C@H]1[C@H](O)CC(=O)[C@@H]1CCCCCCC(=O)O,Potency,[1],inactive
same,Potency,[9],inactive
same,Potency,[5],inactive
Cc1cc(Nc2ccccc2C(=O)O)ccc1Cl,Potency,[1],inactive
same,Potency,[9],29.8 µM (active)
same,Potency,[7],inactive
same,Potency,[4],inactive
same,Potency,[5],inactive
same,Potency,[6],inactive
CC1(C)C(\C=C/C=C\C=C/C=C2/N(CCCCS(=O)(=O)O)c3ccc4ccccc4c3C2(C)C)=[N+](CCCCS(=O)(=O)[O-])c2ccc3ccccc3c21,Potency,[1],inactive
same,Potency,[9],26.6 µM (active)
same,Potency,[3],29.8 µM (active)
same,Potency,[7],inactive
same,Potency,[10],inactive
same,Potency,[4],inactive
CN1CCc2c(c3ccccc3n2Cc2ccccc2)C1,Potency,[1],inactive
same,Potency,[9],inactive
same,Potency,[7],inactive
same,Potency,[5],inactive
CCOC(=O)[C@H](CS)NCCN[C@@H](CS)C(=O)OCC,Potency,[1],inactive
same,Potency,[9],inactive
same,Potency,[7],inactive
same,Potency,[5],inactive
CN1C(=O)CN2CCc3ccccc3C2c2cc(Cl)ccc21 (configuration not stated),Potency,[1],inactive
same,Potency,[9],inactive
same,Potency,[3],inactive
same,Potency,[7],inactive
same,Potency,[5],inactive
CC(C)NCC(O)COc1ccccc1-n1cccc1 (configuration not stated),Potency,[1],inactive
same,Potency,[9],inactive
same,Potency,[3],inactive
same,Potency,[5],inactive
C#CCOc1ccc2c(C)cc(=O)oc2c1,Potency,[1],inactive
same,Potency,[2],inactive
same,Potency,[7],inactive
same,Potency,[5],inactive
CO[C@@H]1[C@@H](O[C@@H]2O[C@H](C)[C@@H](O[C@H]3C[C@@](C)(O)[C@@H](O)[C@H](C)O3)[C@H](N(C)C)[C@H]2O)[C@@H](CC=O)C[C@@H](C)[C@@H](O[C@@H]2CC[C@H](N(C)C)[C@@H](C)O2)/C=C/C=C/C[C@@H](C)OC(=O)C[C@H]1O,Potency,[1],inactive
same,Potency,[2],inactive
same,Potency,[7],inactive
same,Potency,[5],inactive
CC1(C)[C@@H]2CC[C@@]1(C)[C@H](OC(=O)CSC#N)C2,Potency,[1],inactive
same,Potency,[9],inactive
same,Potency,[3],inactive
same,Potency,[5],inactive
CNCC(O)c1ccc(OC(=O)C(C)(C)C)c(OC(=O)C(C)(C)C)c1 (configuration not stated),Potency,[1],inactive
same,Potency,[2],12.7 µM (active)
same,Potency,[7],inactive
same,Potency,[5],inactive

# Source: PubChem BioAssay (Tox21)
